From PubChem
CYP2C9 activ: human CYP2C9 activators, primary screen, biochemical, luminescence. activation factor at 5 µM. Cytochrome P450 2C9 (Homo sapiens), P11712. actives 1.4% (n = 96,000). AID 1024, 2008. recombinant CYP2C9, luciferin-H conversion; stronger effect = higher value; factor 1 = untreated enzyme, 0 = blocked;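 active = activation factor of 2 or more for CYP2C9 at a 5 µM dose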;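 also: 0 = sulfaphenazole-blocked wells and 1 = vehicle-only wells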
EphB4 antag: EphB4-ephrin-B2 interaction antagonists, primary screen, biochemical, TNYL-RAW peptide probe, fluorescence polarization; inhibition, % at 7 µM; AID 720, 2007; EphB4 LBD / TNYL-RAW-Alexa532 peptide; actives 0.15% (n = 97,000);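 active = inhibition above the screen-wide mean inhibition plus 3 SD, cut at about 15% in these data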;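 also: 0% = DMSO wells and 100% = excess unlabeled TNYL-RAW peptide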
CYP2C9 inhib: blockers of cytochrome P450 2C9 activity – biochemical, luminescence, ADME assay, primary screen; P11712; CYP2C9 Supersomes, luciferin-H conversion; inhibition, % at 5 µM; actives 20% (n = 96,000);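 active = blocking of liver enzyme CYP2C9 beyond about 50% at 5 µM, limit read from the data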
CYP2C19 inhib: blockers of cytochrome P450 2C19 activity – biochemical, luminescence, ADME assay, primary screen; P33261; CYP2C19 Supersomes, luciferin-H EGE luminescence, 30 min; inhibition, % at 5 µM; actives 21% (n = 96,000); AID 778, 2007;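 active = CYP2C19 inhibition above a set limit at 5 µM in the primary screen, cut at about 50% in these data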;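 also: plate controls were negative control wells for no effect and 2.5 mM tranylcypromine positive control for full effect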
Target sequence (P33261 whole entry, looked up): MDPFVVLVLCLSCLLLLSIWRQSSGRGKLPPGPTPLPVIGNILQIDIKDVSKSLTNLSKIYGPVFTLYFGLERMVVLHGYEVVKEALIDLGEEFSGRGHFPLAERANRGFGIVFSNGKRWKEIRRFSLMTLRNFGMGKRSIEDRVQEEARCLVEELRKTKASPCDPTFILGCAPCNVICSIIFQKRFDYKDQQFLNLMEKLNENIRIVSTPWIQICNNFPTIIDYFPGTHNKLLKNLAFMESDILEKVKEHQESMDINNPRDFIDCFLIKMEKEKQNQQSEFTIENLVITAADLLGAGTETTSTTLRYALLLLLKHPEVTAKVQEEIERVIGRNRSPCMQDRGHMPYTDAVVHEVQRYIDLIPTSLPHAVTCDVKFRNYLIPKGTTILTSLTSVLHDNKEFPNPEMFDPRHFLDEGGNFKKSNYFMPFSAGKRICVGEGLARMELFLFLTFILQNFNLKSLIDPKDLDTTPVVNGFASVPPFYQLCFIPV
CYP2C19 act: human CYP2C19 activators, primary screen, biochemical, luminescence; AID 1025, 2008; Cytochrome P450 2C19 (Homo sapiens), P33261; activation factor at 5 µM; recombinant CYP2C19, luciferin-H EGE luminescence; stronger effect = higher value; 0 = fully inhibited enzyme, 1 = untreated enzyme; 96,000 tested, under 10 active;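 active = activation factor of at least 2 at 5 µM in the primary screen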;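 also: 0 = wells with 2.5 mM tranylcypromine and 1 = vehicle-only wells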
* marks the source's active call; other numbers are inactive results; · = no result shown. An excerpt weighted towards active compounds, which were near 27% of everything screened.

SMILES | CYP2C9 activ | EphB4 antag | CYP2C9 inhib | CYP2C19 inhib | CYP2C19 act
CCc1nn(CCCC(=O)N2CCc3ccccc3C2)c(=O)c2cc3occc3n12 | 0.9 | · | 8 | 80* | 0.2
Cc1cccc(C)c1OCC(O)Cn1ccnc1C (stereo unspecified) | 0.8 | · | 23 | 53* | 0.5
CN1C(=O)/C(=C2/C=Cc3ccccc3N2CCCS(=O)(=O)O)SC1=S | 0.5 | 11 | 53* | 23 | 0.8
CC(=O)Nc1nc(C)c(Oc2ccccc2)c(=O)[nH]1 | 1.1 | 9 | -8 | -6 | 1.1
CCC(c1nc2ccccc2c(=O)n1CCCn1ccnc1)N1C(=O)c2ccccc2C1=O (stereo unspecified) | 0.1 | -1 | 85* | 93* | 0.1
O=C(CSC1=NC(=O)C(Cc2ccccc2)C(=O)N1)Nc1ncccn1 (stereo unspecified) | 1.1 | 1 | -8 | -16 | 1.2
CCCCCCC(=O)N1CCN(c2cc3c(cc2F)c(=O)c(C(=O)O)cn3CC)CC1 | · | 7 | · | · | ·
Cc1ccc(C)c(CSc2nnc(-c3cccnc3)n2N)c1 | 1.1 | -2 | -13 | 20 | 0.8
Cc1nc(-n2nnc3ccccc32)c2c3c(sc2n1)CCCC3 | 0.4 | -4 | 59* | 55* | 0.5
Cc1cc(C)cc(NC(=O)c2ccc(Cn3nc(C)c(Cl)c3C)o2)c1 | · | 4 | · | · | ·
COc1ccccc1-c1noc(-c2ccccc2C(=O)Nc2ccccc2)n1 | 1 | -7 | 4 | -9 | 1.1
CCOC(=O)c1cnn(-c2ccc(Cl)cc2)c1C1CCN(C(=O)OC(C)(C)C)CC1 | 0.2 | -1 | 85* | 89* | 0.1
COc1ccc(C(=O)Cn2c(Br)nc3c2c(=O)n(C)c(=O)n3C)cc1 | 1.1 | -3 | -8 | -7 | 1.1
O=C(CSCc1ccco1)c1cccs1 | 1 | · | 5 | 29 | 0.7
Cc1cc(=O)cc(C)n1-c1ccc2c(c1)nc(C)n2-c1ccccc1 | 1.1 | · | -12 | -6 | 1.1
COc1ccc(C(C)C)cc1S(=O)(=O)N1CCN(C)CC1 | 1.2 | 2 | -16 | 37 | 0.6
CC1(C)C2CCC1(CS(=O)(=O)NCc1ccc(C(=O)O)cc1)C(=O)C2 (stereo unspecified) | 1 | -3 | 2 | -4 | 1
CN(c1ccccc1)S(=O)(=O)c1ccc(NC(=O)c2ccc(-c3ccccc3)cc2)cc1 | 0.2 | 3 | 84* | 62* | 0.4
CCS(=O)(=O)NCc1csc(-c2ccccc2)n1 | 1 | · | 0 | 70* | 0.3
Cn1c(=O)[nH]c(=O)c2c1nc(OC(=O)c1ccccc1)n2CC(O)COc1ccccc1 (stereo unspecified) | 1.1 | -2 | -9 | -1 | 1
CCOC(=O)c1ccc(S(=O)(=O)N2CCC(C(=O)OCC)CC2)cc1 | 0.8 | -2 | 19 | 19 | 0.8
CCn1c(SCC(=O)c2c[nH]c3ccccc23)nnc1-c1cccs1 | 0.9 | -1 | 14 | 70* | 0.3
Oc1ccc(N2CCN(c3ncnc4sc5c(c34)CCC5)CC2)cc1 | 1 | -5 | -4 | 12 | 0.9
CC(=O)NS(=O)(=O)c1ccc(NC(=O)CCC2CCCC2)cc1 | 1.1 | 10 | -12 | -15 | 1.2
COc1cc(-c2nnc(-c3cccnc3)o2)cc(OC)c1OC | 0.9 | 6 | 7 | 25 | 0.8
SMILES | CYP2C9 activ | EphB4 antag | CYP2C9 inhib | CYP2C19 inhib | CYP2C19 act
FC(F)Sc1ccc(NC(=S)NCC2CCCCC2)cc1 | 1.3 | 4 | -28 | 96* | 0
O=S1(=O)CCN2C=C(Br)C=C(Br)C2=N1 | 1 | -1 | -2 | 3 | 1
O=C1C2ON(c3ccccc3)C(c3ccccn3)C2C(=O)N1c1ccc(Br)cc1 (stereo unspecified) | 0.3 | -6 | 74* | 39 | 0.6
O=C(COC(=O)CNC(=O)c1ccc(Br)o1)Nc1ccc2c(c1)OCCO2 | 0.8 | 5 | 19 | -5 | 1
CCOC(=O)c1sc(NC(=O)CSc2n[nH]c(-c3ccccc3)n2)c(C#N)c1C | 0.3 | · | 72* | 19 | 0.8
CCc1nnc(NC(=O)CSc2nc3c(cc2C#N)CCCC3)s1 | 1 | -4 | -2 | -3 | 1
O=C(CSCc1ccc(Cl)cc1)c1ccco1 | 0.4 | · | 58* | 73* | 0.3
COc1ccc(C2c3sc(=O)[nH]c3SC3C(=O)N(c4ccccc4)C(=O)C32)cc1 (stereo unspecified) | 0.2 | 3 | 81* | 62* | 0.4
COc1cccc(Nc2nc(N)nc(-c3oc4ccccc4c3C)n2)c1 | 0.7 | 12 | 32 | -5 | 1.1
